Out of some 2,100 compounds screened, about 760 (36%) were called active. These entries were drawn from the full list. Values without a mark were called inactive.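 The calls were made as follows: active = thallium-flux fluorescence traces judged by eye to show enhanced or reduced glutamate response, manual score 1 or -1, so both directions (some results past the limit were not filed as active); inactive = the rest, including fluorescent or raised-baseline compounds.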

A short description of the assay: non-GIRK thallium flux modulation in mGlu8 cells, confirmation, counter-screen for GIRK activator project, cell-based, HEK-293 rmGlu8, no GIRK (AID 623868).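 Also: extra codes mark interference with 3 for fluorescent and 4 for baseline rise.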 The conditions noted are these: thallium flux fluorescence, at 10 µM, actives lie on both sides, codes: 1 enhancer, -1 blocker, 0 none, thallium stimulus containing EC20 glutamate.
For `COc1cc(/C=C2\SC(=S)NC2=O)ccc1OS(=O)(=O)c1ccccc1`, the manual score is 1 (active).

Turning to `FC(F)Oc1ccccc1NC(=S)Nc1cccc(Cl)c1Cl`, the manual score was 0.5.

Take `COc1cccc(NC(=O)CC2COc3ccccc3O2)c1` (centres undefined): the manual score is 0.

In the case of `Cc1cccn2c(=O)c3cc(C#N)c(=NC(=O)c4cccnc4)n(CC4CCCO4)c3nc12` (centres undefined), the manual score was 3.

Consider `C/C(N)=C(/C#N)C(=O)CSc1nc2cc(Cl)ccc2c(=O)n1-c1ccc(C)cc1`, for which the manual score was 1 (active).

On to `O=C(NC(=S)N(Cc1ccccc1)Cc1ccccc1)c1ccccc1F`, for which the manual score is 1 (active).

For the compound `O=C(CCN1C(=O)COc2ccccc21)NCCCN1CCc2ccccc2C1`, the manual score was 0.

For the compound `CCN(CC)c1ccc(NC(=O)c2nc3nc(C)cc(C(F)F)n3n2)cc1`, the manual score is 0.

In the case of `S=C(Nc1ccccc1Oc1ccccc1)Nc1cccc(Cl)c1Cl`, the manual score was 1 (active).

For the compound `Cc1cc(C(F)(F)F)c2c(=O)[nH]c(=O)n(Cc3ccccc3)c2n1`, the manual score was 0.

For `CCC1(C)CC(c2csc(N)n2)CCO1` (centres undefined), the manual score was 0.

On to `Cc1[nH]n(-c2ccc(Cl)cc2)c(=O)c1/C=N/c1nnc(-c2ccccc2)s1`, for which the manual score was 1 (active).

With `COC(=O)[C@H](Cc1ccccc1)NC(=O)NCCC1=CCCCC1`, the manual score was 0.

For `Cc1ccc(CN2C3=NCCCN3c3ccccc32)cc1`, the manual score was 0.

For `CC1=C(C(=O)Nc2cccnc2)C(c2ccc3c(c2)OCO3)C2=C(CCCC2=O)N1` (centres undefined), the manual score was 0.

For the compound `CN=C1S/C(=C\c2cc(C)n(-c3ccccc3F)c2C)C(=O)N1C`, the manual score was 0.

On to `CNC(=S)SCCOc1ccc(C)cc1`, for which the manual score is 3.

Turning to `Nc1nnc(C(=O)c2ccccc2N)s1`, the manual score was 0.

On to `CCNC(=S)N/N=C1\CCCCc2ccccc21`, for which the manual score was 0.5.

As for `CC(C)(C)C1CCc2[nH]nc(C(=O)O)c2C1` (centres undefined), the manual score is -1 (active).

Consider `CN(c1ccccc1C(=O)Nc1ccccc1C(=O)NCc1ccco1)S(C)(=O)=O`, for which the manual score was 0.

Consider `O=C(Oc1c(Cl)cc(Cl)c2cccnc12)c1ccco1`, for which the manual score was 1 (active).

Take `O=C(N/N=C/c1ccc([N+](=O)[O-])s1)c1cccc(Br)c1`: the manual score is 0.5.

Consider `CC(C)n1c(NCc2c[nH]c3ccccc23)nc2ccccc21`, for which the manual score is 0.

Regarding `CCOc1ccc(NC(=O)NC23CC4CC(CC(C4)C2)C3)cc1`, the manual score is 0.

For `CC(C)c1ccccc1NC(=O)COC(=O)/C=C/c1cccc([N+](=O)[O-])c1`, the manual score is 0.

Regarding `COCCn1nnnc1C(c1ccccc1)N1CCN(c2ccccc2)CC1` (centres undefined), the manual score was 0.

For the compound `O=C(NC(=S)NCC1COc2ccccc2O1)c1ccccc1` (centres undefined), the manual score was 0.

Consider `CC(C)NC(=S)N/N=C/c1cc(Br)ccc1O`, for which the manual score was 1 (active).

Regarding `Cc1ccc(-c2csc3nc[nH]c(=S)c23)cc1C`, the manual score is 1 (active).

Consider `CC1CCCN(S(=O)(=O)c2ccc(C(=O)Nc3nnc(-c4ccccc4Cl)o3)cc2)C1` (centres undefined), for which the manual score is 1 (active).

As to `Cc1ccc(-c2csc3ncnc(N4CCN(C(=O)c5ccccc5)CC4)c23)cc1`, the manual score is 0.

Consider `Cc1cc([N+](=O)[O-])ccc1-c1ccc(C2Nc3ccccc3C(=O)N2O)o1` (centres undefined), for which the manual score was 1 (active).

Consider `CNC(=S)N/N=C(\C)c1ccc(Cl)s1`, for which the manual score is 1 (active).

On to `CC(=O)Nc1ccc(SCC(=O)c2cc(C)n(-c3ccccc3F)c2C)cc1`, for which the manual score is 0.5.

On to `Cc1ccc(OCCCC(=O)Nc2nccs2)cc1`, for which the manual score is 0.

In the case of `S=C(N/N=C/c1ccccc1Cl)Nc1ccccc1`, the manual score is 0.

As to `CC(Oc1ccc(Cl)cc1)C(=O)N/N=C/c1ccsc1` (centres undefined), the manual score is 0.

In the case of `Cc1ccc(-c2cc(-c3n[nH]c(=S)o3)c3ccccc3n2)cc1`, the manual score is 1 (active).

As for `CCOC(=O)C1=NN(C(=O)c2ccccc2)C(O)(c2ccc(C)cc2)C1` (centres undefined), the manual score is 1 (active).

Regarding `CCC(=O)Nc1ccc2c(c1)ncn2-c1ccc(OC)cc1`, the manual score is 0.

Turning to `CCCCN(CCCC)C(=O)CSc1nnc2n(C)c(=O)c3c4c(sc3n12)CCCC4`, the manual score was -1 (active).

Regarding `S=C(Nc1cccc(Cl)c1)Nc1ccccc1Oc1ccccc1`, the manual score was 0.

Turning to `O=C(NC(=S)N1CCN(c2ccc(Cl)cc2[N+](=O)[O-])CC1)c1ccco1`, the manual score was 1 (active).

For `O=S(=O)(Cc1ccccc1)N1CCc2ccccc21`, the manual score is 3.

For the compound `COc1ccc2nc(/N=C/c3c(C)[nH]n(-c4ccc(C)cc4C)c3=O)sc2c1`, the manual score is 1 (active).

With `Cc1c(C2Nc3ccccc3NC3=C2C(=O)CC(C)(C)C3)cnn1C` (centres undefined), the manual score is 0.

Regarding `Cc1c(N2C(=O)CS/C2=N\N=C\c2ccccc2O)c(=O)n(-c2ccccc2)n1C`, the manual score was 0.

For the compound `CCOC(=O)c1c(C)[nH]c(=S)c(C#N)c1-c1ccc(Cl)cc1`, the manual score is 0.5.

(Values after PubChem BioAssay AID623868 (Vanderbilt High Throughput Screening Facility, 2012).)
